FBPA coupling cs: qHTS Assay for Inhibitors of Fructose-1,6-bisphosphate Aldolase from Giardia Lamblia: Coupling assay counterscreen; coupling enzyme system counterscreen, AmpLite Red fluorescence; 290,000 tested, 0.67% active; AID 2472, 2010; activity change, negative = inhibition, % at 58.2 µM, hits read low; in the data active = activity change below about -30%
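Coupling enzymes only (glyceraldehyde-3-phosphate) + compound, at 57.5 uM final, 10 min RT; add substrate/coupling/AmpLite Red mix, 20 min RT; fluorescence ex 525/em 598 nm. Actives flag coupling-system interference.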
GALK inhibitor: qHTS Assay for Inhibitors of Human Galactokinase (GALK); Purified GALK, Kinase-Glo residual ATP luminescence; Potency, µM (top dose mostly 57.5 µM), without a hit: at the highest dose activity change, negative = inhibition, actives largely listed as inhibitors; 270,000 tested, 0.007% active; also: potency is read from the fitted curve at half-maximal effect
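Compounds were pin-transferred into ATP buffer (35 uM final), then GALK plus galactose (5 nM, 100 uM final) was added. After 1 h at room temperature, Kinase-Glo Plus was added and luminescence read after 10 min.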
RORgamma inh: qHTS for inhibitors of ROR gamma transcriptional activity. Drosophila S2 Gal4-RORgamma UAS-luciferase reporter, 20 h. Potency, µM (top dose mostly 53.6 µM), without a hit: at the highest dose activity change, negative = inhibition, usual class: inhibitors. 310,000 tested, 5.4% active. AID 2551, 2010; also: potency is read from the fitted curve at half-maximal effect; nearly all actives have a fitted effect of over 60% in size
Target sequence (P51450 whole entry, looked up, the tested form may be a part): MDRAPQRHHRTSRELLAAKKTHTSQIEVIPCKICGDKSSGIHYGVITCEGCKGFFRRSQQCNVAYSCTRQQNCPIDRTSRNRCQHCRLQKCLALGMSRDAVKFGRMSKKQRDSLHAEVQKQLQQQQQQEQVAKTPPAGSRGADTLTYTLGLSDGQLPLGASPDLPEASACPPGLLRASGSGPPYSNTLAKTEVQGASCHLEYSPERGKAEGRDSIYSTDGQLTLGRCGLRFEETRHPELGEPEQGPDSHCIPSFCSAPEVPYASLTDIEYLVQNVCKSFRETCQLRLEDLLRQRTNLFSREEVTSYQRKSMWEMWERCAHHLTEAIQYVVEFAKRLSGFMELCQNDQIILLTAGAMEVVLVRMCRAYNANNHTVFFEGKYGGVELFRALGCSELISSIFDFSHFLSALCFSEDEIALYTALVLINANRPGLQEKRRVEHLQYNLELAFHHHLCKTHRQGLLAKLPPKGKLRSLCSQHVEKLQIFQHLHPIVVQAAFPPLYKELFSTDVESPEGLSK
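Luminescence from a UAS-regulated Photinus luciferase reporter in stably transfected Drosophila Schneider cells is measured; decreased signal marks ROR gamma inhibition. Fusion expression is induced by 700 uM copper sulfate for 20 hr.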
TrxR1 inh: qHTS Assay for Inhibitors of Mammalian Selenoprotein Thioredoxin Reductase 1 (TrxR1): qHTS. recombinant rTrxR1, NADPH fluorescence consumption, selenite substrate. Potency, µM (series often up to 114 µM), for the others: top-dose activity change, negative = inhibition, most hits filed as inhibitors. 390,000 tested, 1% active. AID 588453, 2011; also: potency is read from the fitted curve at half-maximal effect; nearly all actives have a fitted effect of over 65% in size
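Rat TrxR1 (90 nM in the dispensed reagent) was pre-reduced with 400 uM NADPH for 5 min at room temperature, then incubated with compound for 15 min. After 400 uM selenite was added, NADPH fluorescence (Ex 340/Em 450 nm) was followed for 8 min.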
VP16 counter: VP16 counterscreen qHTS for inhibitors of ROR gamma transcriptional activity. 310,000 tested, 3.5% active. Potency, µM (highest dose often 53.6 µM), without a hit: top-dose activity, negative = inhibition, most hits filed as inhibitors. Drosophila S2 Gal4-VP16 UAS-luciferase, luminescence, 20 h;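 also: Gal4-VP16 expression switched on by copper sulfate through the metallothionein promoter; potency is read from the fitted curve at half-maximal effect; nearly all actives have a fitted effect of over 50% in size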
TrxR1 substrate: qHTS Assay for Substrates of Mammalian Selenoprotein Thioredoxin Reductase 1 (TrxR1): qHTS; Thioredoxin reductase 1, cytoplasmic (Rattus norvegicus), O89049; purified TrxR1 substrate turnover, NADPH consumption readout; Potency, µM (series often up to 114 µM), for the others: at the top dose activity change, negative = substrate turnover; 390,000 tested, 0.01% active; AID 588456, 2011; also: potency is read from the fitted curve at half-maximal effect; nearly all actives have a fitted effect of over 50% in size
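Rat TrxR1, dispensed at 90 nM, was prereduced with 400 uM NADPH (final) for 5 min at ~22 deg C, then incubated with compound 15 min before 400 uM selenite. A first-read NADPH fluorescence drop versus no-compound background flagged substrates.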
Numbers without * were called inactive; ? = inconclusive; · = not tested or not shown; [ ] = remark or other dose. A selection: hits, their analogues and other compounds. The true share with any hit is near 5.9%. Unless noted, calls follow the shape of the dose curve; as a rule, active = well fitted curve in the direction sought with a large enough effect; inconclusive = small, poorly fitted or top-dose-only effect, or another doubt; inactive = no such curve, though single readings can be large; an effect the other way counts as inactive or inconclusive. % is scaled to controls: 0 for no effect and ±100 for the full control effect.

SMILES	FBPA coupling cs	GALK inhibitor	RORgamma inh	TrxR1 inh	VP16 counter	TrxR1 substrate
Cc1cc(C)cc(Oc2ccccc2C=O)c1	0.8	-0.9%	3.3%	-5.6%	?	-1.2%
COc1cccc(CNC(=S)Nc2cc(C)ccc2C)c1	0.7	0.9%	3.16µM*	6.5%[57.1 µM]	6.31µM*	8.8%
CCCC(=O)NC(c1ccc(Cl)cc1Cl)c1ccc2cccnc2c1O (configuration not stated)	-5.1	-0.5%	5.62µM*	3.6%	2µM*	4.4%
COc1ccccc1C(=O)NNC(=O)C1CCCO1 (configuration not stated)	1.0	-1.8%	11.2µM*	21.9%	9.2%	7.3%
COc1ccc(CN(C(=O)c2cccs2)C(C(=O)NC2CCCCC2)c2ccc3ncccc3c2)cc1 (configuration not stated)	-0.9	4.3%	35.5µM*	-0.5%	3.4%	-10.7%
CCOC(=O)Cc1csc(NC(=S)NC(=O)c2ccccc2C)n1	2.7	0.2%	11.2µM*	-5.0%	-27.7%	2.6%
O=C(Nc1ccnc(-c2cccnc2)n1)c1ccccc1Cl	5.9	-0.3%	19.6%	3.8%[57.1 µM]	4.3%	-9.1%
Cc1ccc(N2C(=O)c3ccccc3C2O)nc1 (configuration not stated)	0.8	10.8%	7.08µM*	·	?	·
CCN=c1scc(C)n1/N=C/c1ccc(O)c(O)c1O	-36.6*	1.2%	3.55µM*	-34.2%	?	-14.7%
O=[N+]([O-])c1ccc2c(c1)Cc1cc(F)ccc1-2	·	·	·	18.7%	·	-2.9%
Cc1ccc(CNc2nc3ccccc3n2C)cc1	1.9	0.2%	10µM*	0.1%	?	2.0%
Cc1ccc(Cn2c(C(CO)Nc3nc(-c4ccc(Cl)c([N+](=O)[O-])c4)cs3)nc3ccccc32)cc1 (configuration not stated)	·	·	·	6.7%[57.1 µM]	·	5.6%[57.1 µM]
Cc1cccc(-n2nc(C(=O)c3ccco3)cc(-c3nc4ccccc4[nH]3)c2=N)c1	-0.8	2.5%	2.51µM*	-16.4%	5.01µM*	-10.4%
CC(C)(C)C(=O)OCOP(=O)(COCCn1cnc2c(N)ncnc21)OCOC(=O)C(C)(C)C	·	·	-14.6%[10 µM]	·	-2.8%	·
CC(=O)Nc1ccc(C(=O)N/N=C/C2CC3C=CC2C3)cc1 (configuration not stated)	-1.5	9.7%	4.2%	22.1%	-6.9%	1.9%
COc1cccc(NC(=O)CSc2nc3ccccc3c(=O)n2C)c1	1.2	-0.8%	48.6%	21.1%[2.29 µM]	-18.4%	-2.4%[2.29 µM]
CCOc1ccc(C(C)NC(=S)NCc2ccc(F)cc2)cc1 (configuration not stated)	2.0	-1.0%	3.55µM*	0.0%	3.16µM*	-5.7%
Cc1cc(C)nc(SC2=CS(=O)(=O)c3ccccc32)n1	1.1	0.5%	-36.1%	-5.8%[57.1 µM]	28.6%	12.0%[57.1 µM]
CCOc1ccc(NC(=O)CSc2nc(C)cc(C)n2)cc1	-0.1	1.2%	-5.6%	20.1%	0.1%	9.5%
O=C(O)C1=C[C@@H](c2csc3ccccc23)C[C@@H](OCCCCO)O1	11.7	0.4%	-1.5%	-3.2%	-3.6%	2.8%
COc1ccc(N2C(=O)CC(N(CCc3ccc(OC)c(OC)c3)C(=S)Nc3ccccc3)C2=O)cc1 (configuration not stated)	1.9	0.9%	?	3.7%	0.794µM*	-1.9%
COc1cc(OC)cc(C(=O)N2CCN(C(=O)c3ccc(-c4ccccc4)cc3)CC2)c1	-7.9	-3.1%	1.12µM*	-32.8%[57.1 µM]	7.08µM*	8.1%[57.1 µM]
O=S(=O)(Nc1ccc(O)c(Sc2nc3ccccc3s2)c1)c1cc(Cl)ccc1Cl	·	·	·	1.5%	·	-1.7%
O=C(CSc1nc2ccccc2c(=O)[nH]1)c1ccc(O)cc1O	-3.3	3.2%	?	3.6%	-5.4%	-8.4%
CCC(=O)NC(/C=C/c1ccccc1)c1cc([N+](=O)[O-])c2cccnc2c1O (configuration not stated)	-14.7	-1.1%	2.24µM*	·	2µM*	·
SMILES	FBPA coupling cs	GALK inhibitor	RORgamma inh	TrxR1 inh	VP16 counter	TrxR1 substrate
O=c1[nH][nH]c2c(N=Cc3ccccc3O)ccc(F)c12	-33.6*	·	-27.1%	3.16µM*	-14.3%	5.9%
COCCn1c(SCC(=O)Nc2cc(C)on2)nnc1-c1ccco1	1.2	3.9%	18.3%	-18.6%	1.5%	-5.0%
Cc1ccc(/C=N/NC(=O)c2cccs2)o1	2.3	0.7%	?	-21.7%	?	-17.1%
O=[N+]([O-])c1cnc(Sc2ccncn2)s1	3.1	-1.4%	3.16µM*	?	3.16µM*	-10.9%
COC(=O)c1cc(-c2ccc(Br)cc2)on1	3.0	0.9%	-1.3%	3.4%[57.1 µM]	-2.6%	2.6%[57.1 µM]
Cc1ccn2c(CNCCn3cccn3)c(C(=O)N3CCCCCC3)nc2c1	2.0	0.9%	28.7%	15.8%[57.1 µM]	-0.4%	11.9%[57.1 µM]
Cc1cccc2sc(NNC(=O)c3cc(-c4cccs4)nc4ccccc34)nc12	-0.9	·	0.251µM*	8.5%	17.8µM*	12.1%
O=C(CSc1n[nH]c(-c2cccs2)n1)N1CCCc2ccccc21	1.7	1.7%	?	14.5%	1.3%	-9.1%
Cc1ccc2cc(/C=N/NC(=O)c3ccccc3O)c(Cl)nc2c1	3.3	-0.1%	2.82µM*	-0.5%[11.4 µM]	?	2.8%[57.1 µM]
CCNC(=S)NNC(=O)CCn1cc(C)cn1	1.3	1.4%	6.31µM*	-1.1%	?	-4.3%
O=C(NNC1=NCCCCC1)c1ccccc1	1.1	2.6%	-8.7%	-5.3%[57.1 µM]	-4.8%	6.3%[57.1 µM]
C/C(=N\NC(=O)Cc1ccccc1)c1ccc(Br)s1	0.2	7.5%	-18.4%	20.7%	1.7%	0.1%
CCOC(=O)CSc1nc2c([nH]c3ccccc32)c(=O)n1C	-2.4	0.0%	7.0%	-3.6%	-0.3%	-4.8%
O=S1(=O)N=C(N/N=C/c2ccco2)c2ccccc21	-1.0	7.0%	7.94µM*	-6.2%[57.1 µM]	?	-5.0%[57.1 µM]
c1ccc(CCN(Cc2ccccc2)C2CCN(C3CCCC3)CC2)cc1	-19.6	0.9%	19.0%	19.0%[57.1 µM]	-17.0%	1.9%[57.1 µM]
CCc1nnc(NC(=O)CSc2nccn2-c2ccc(OC)cc2)s1	·	·	·	6.4%[57.1 µM]	·	3.4%[57.1 µM]
Cc1cccc(SC2CCN(C(=O)C3CCC(=O)N(C4CC4)C3)CC2)c1 (configuration not stated)	-0.1	-1.0%	13.3%	21.7%	-0.1%	-3.7%
C/C(=N\S(=O)(=O)c1ccc(C)cc1)NC(=S)Nc1ccccc1	2.8	-1.1%	11.2µM*	?	-12.6%	3.3%
COc1ccc(N(C(=O)c2ccco2)C(C(=O)NC2CCCCC2)c2cccs2)cc1OC (configuration not stated)	-1.3	1.7%	?	-5.7%	-3.2%	26.2%
O=C1c2ccccc2C(=O)N1OCc1ccc(Cl)cc1	3.3	-4.1%	33.0%	6.4%[57.1 µM]	-17.8%	8.9%
